Assay results published in PubChem BioAssay (Tox21).
Results filed as inconclusive are left out. A structure can be active in one record and inactive in another. Activity calls are given as the source filed them. Calls come from the whole dose curve; as a rule, active = well fitted cell-killing curve with a large enough effect in the repeat runs; inconclusive = weak or mixed curves, or effect the other way; inactive = flat fitted curve, though single readings scatter.

Experiment: cAMP Responsive Elements (CRE) small molecule agonists, cell-based qHTS assay: qHTS cell viability counter screen (AID 2060914); note: nearly all actives have a fitted effect of over 50% in size
Conditions: CRE-bla HEK293T viability, CellTiter-Glo luminescence, 5 h; series mostly up to 92.4 µM; activity change, negative = cytotoxicity: at the top concentration
How it was run: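 CRE-bla HEK293T cells in 10% dialyzed FBS medium were exposed to compounds for 3 h at 37C after 18 h plating. CellTiter-Glo was then added in the same wells, and luminescence was read after 30 min at room temperature.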
% is set by controls: 0 for no effect and ±100 for the full control effect; potency is the fitted concentration of half-maximal effect.

SMILES | activity change, negative = cytotoxicity | Potency
NCc1ccco1 | -20.3% (inactive) | –
CC[C@@H]([C@H](C)O)n1ncn(-c2ccc(N3CCN(c4ccc(OC[C@@H]5CO[C@@](Cn6cncn6)(c6ccc(F)cc6F)C5)cc4)CC3)cc2)c1=O | – | 26.6 µM (active)
ClC(Cl)Cl | -24.7% (inactive) | –
CS(=O)(=O)Nc1ccc([N+](=O)[O-])cc1Oc1ccccc1 | – | inactive
C/C(=N\O)[C@@H](C)NCC(C)(C)CN[C@H](C)/C(C)=N/O | -1.23% [at 42.5 µM] (inactive) | –
CCN1C(=O)c2ccccc2C1Nc1ccc(OCCN2CCCCC2)cc1 (stereo unspecified) | 9.4% [at 42.5 µM] (inactive) | –
CC(C)[C@H]1CC[C@@H](C)CC1=O | -1.07% (inactive) | –
CN1[C@@H]2CC[C@H]1CC(NC(=O)n1c(=O)[nH]c3ccccc31)C2 (stereo partly specified) | 1.03% [at 42.5 µM] (inactive) | –
O=C1CCCCCCCCCCCCCCCO1 | 16.2% (inactive) | –
Oc1ccc2c(c1)OC[C@@H](N1CCC(O)(c3ccc(F)cc3)CC1)[C@H]2O | 1.42% [at 42.5 µM] (inactive) | –
O=S(=O)(O)c1ccc(N=Nc2c(O)ccc3ccccc23)cc1 | -23.3% (inactive) | –
C[C@]12CC[C@@H]3c4ccc(O)cc4CC[C@H]3[C@@H]1CC[C@@H]2O | – | inactive
O=C(O)CCC(=O)C(=O)O | 8.6% (inactive) | –
CCOC(=O)C(C)C(C)=O (stereo unspecified) | 0.254% (inactive) | –
CC(C)c1ccc(O)c(C(C)C)c1 | -12.8% (inactive) | –
CCN(O)CC | -9.54% (inactive) | –
COC(=O)N/N=C/c1c[n+]([O-])c2ccccc2[n+]1[O-] | -6.82% [at 42.5 µM] (inactive) | –
CCN(CC)CCOc1ccc(/C(=C(\Cl)c2ccccc2)c2ccccc2)cc1 | -13.3% [at 42.5 µM] (inactive) | –
CC[C@]12CCCN3CCc4c(n(c5ccccc45)[C@@](O)(C(=O)OC)C1)[C@@H]32 | – | inactive
Cc1[nH]cnc1C[C@H]1CCc2c(C)c3ccccc3n2C1=O | -3.53% (inactive) | –

SMILES | activity change, negative = cytotoxicity | Potency
CC1(C)[C@@H](O)CC[C@]2(C)[C@H]3C(=O)C=C4[C@@H]5C[C@@](C)(C(=O)O)CC[C@]5(C)CC[C@@]4(C)[C@]3(C)CC[C@@H]12 | -2.03% (inactive) | –
C=CC(OCC)OCC | 5.96% (inactive) | –
COC(=O)[C@]1(C)CCC[C@@]2(C)[C@H]1CC=C1C=C(C(C)C)CC[C@@H]12 | -2.23% (inactive) | –
CCCCCCCCS(=O)C(C)Cc1ccc2c(c1)OCO2 (stereo unspecified) | -17.5% (inactive) | –
CC(C)(C)c1cc(/C=C2\SC(=N)NC2=O)cc(C(C)(C)C)c1O | -22.4% (inactive) | –
NNC(=O)CP(=O)(c1ccccc1)c1ccccc1 | 10% [at 42.5 µM] (inactive) | –
CC(=O)OC1CCCCC1C(C)(C)C (stereo unspecified) | 2.77% (inactive) | –
O=C1c2ccccc2C(=O)C1c1ccc(Br)cc1 | 4.76% [at 42.5 µM] (inactive) | –
Cc1occc1SSc1ccoc1C | 3.21% (inactive) | –
CCCCCCCCCCCCCCCCOP(=O)([O-])OCC[N+](C)(C)C | -14% [at 42.5 µM] (inactive) | –
O=C(Nc1cccc(C(F)(F)F)c1)c1cc(Br)cc(Br)c1O | – | 27.3 µM (active)
O=[Se](O)O | 25.7% [at 18.9 µM] (inactive) | 15.4 µM (active)
COc1ccnc2c1CCCCC2S(=O)c1nc2ccccc2[nH]1 (stereo unspecified) | 6.54% [at 42.5 µM] (inactive) | –
CN(C(=O)CN(CCO)CC(=O)N(C)C(C)(C)Cc1ccccc1)C(C)(C)Cc1ccccc1 | -7.7% [at 42.5 µM] (inactive) | –
NC(=NCCCCCCN=C(N)/N=C(\N)Nc1ccc(Cl)cc1)/N=C(\N)Nc1ccc(Cl)cc1 | – | 48.1 µM (active)
COc1ccc(S(=O)(=O)Nc2nnc(CC(C)C)s2)cc1 | 3.77% [at 42.5 µM] (inactive) | –
O=C(c1ccccc1)C1CCCCC1 | 7.05% (inactive) | –
O=C1CCCCCO1 | 0.0778% (inactive) | –
Oc1cccc2c(O)cccc12 | 2.53% (inactive) | –
CCc1cc(SCc2sc(-c3ccc(C(F)(F)F)cc3)nc2CN2CCN(c3ccc(OC)cc3)CC2)ccc1OCC(=O)O | – | 61.1 µM (active)
